{"source": "the supplement of paper PMC10127200", "note": "Where a name gives a salt, the structure may show the parent alone."}
{"test_system": "FB", "experiment": "Euclidean distance of Cell Painting phenotypic profile (signed KS, 77 features) to DMSO centroid (dimensionless distance); 5 or 10 uM (library dependent); higher = stronger phenotypic change vs DMSO (phenoactivity)", "conditions": "48 h", "outline": "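Harmony extracted 77 features from 20X confocal images (9 fields/well) of stained cells, scoring each as a signed Kolmogorov-Smirnov statistic against same-plate vehicle wells. The cells, five cancer lines and a healthy fibroblast line, had received library compounds for 48 h at 10 or 5 uM depending on library, with 0.1% DMSO final. Phenoactivity is the Euclidean distance from each plate-position-corrected, correlation-weighted, top-dose replicate-averaged profile to the median vehicle profile.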"}
{"smiles": "CN1CCC(OC(c2ccccc2)c2ccccc2)CC1", "note": "[Diphenylpyraline hydrochloride]", "Euclidean distance": 1.17}
{"smiles": "COc1cc2ncnc(Nc3cccc(Cl)c3)c2cc1OC", "note": "[AG-1478 (Tyrphostin AG-1478)]", "Euclidean distance": 1.21}
{"smiles": "NS(=O)(=O)c1cc2c(cc1Cl)N=C(CSCc1ccccc1)NS2(=O)=O", "note": "[Benzthiazide]", "Euclidean distance": 1.18}
{"smiles": "CCN(CC)CCNC(=O)c1ccc(N)cc1", "note": "[Procainamide HCl]", "Euclidean distance": 0.787}
{"smiles": "CCC(C)(C)c1ccc(CC(C)CN2C[C@@H](C)O[C@@H](C)C2)cc1", "note": "(stereo not given in full) [Amorolfine HCl]", "Euclidean distance": 1.61}
{"smiles": "C[C@H]1COc2c(N3CCN(C)CC3)c(F)cc3c(=O)c(C(=O)O)cn1c23", "note": "[Levofloxacin hydrate]", "Euclidean distance": 1.25}
{"smiles": "O=C(Nc1ccc(S(=O)(=O)Nc2ccccc2Cl)c(Cl)c1)c1ccccn1", "Euclidean distance": 0.594}
{"smiles": "O=S(=O)(O)CCS", "note": "[Mesna]", "Euclidean distance": 0.772}
{"smiles": "CCCCOC(=O)c1ccc(N)cc1", "note": "[Butamben]", "Euclidean distance": 1.05}
{"smiles": "CC(C)NCC(O)COc1ccc(CCOCC2CC2)cc1", "note": "(stereo not given) [Betaxolol]", "Euclidean distance": 0.967}
{"smiles": "Cc1ccc(Nc2nccc(N(C)c3ccc4c(C)n(C)nc4c3)n2)cc1S(N)(=O)=O", "note": "[Pazopanib]", "Euclidean distance": 2.44}
{"smiles": "C[C@@H]1O[C@@H](Oc2c(-c3ccc(O)c(O)c3)oc3cc(O)cc(O)c3c2=O)[C@H](O)[C@H](O)[C@H]1O", "note": "[Quercitrin]", "Euclidean distance": 1.09}
{"smiles": "Cc1c(F)cccc1NC(=O)Nc1ccc(Cl)c(S(=O)(=O)[C@H]2CCCNC2)c1O", "Euclidean distance": 1.15}
{"smiles": "CC(O)c1cc(C(=O)N[C@@H](C)Cn2ccc(-c3ccc(C#N)c(Cl)c3)n2)n[nH]1", "note": "(stereo not given in full) [Darolutamide (ODM-201)]", "Euclidean distance": 1.05}
{"smiles": "COc1ccc(-c2nc(N3CCOCC3)c3sc(CN(C)c4ncc(C(=O)NO)cn4)cc3n2)cn1", "Euclidean distance": 3.52}
{"smiles": "COc1cc2nc(N3CCN(C(=O)C4COc5ccccc5O4)CC3)nc(N)c2cc1OC", "note": "(stereo not given) [Doxazosin]", "Euclidean distance": 0.683}
{"smiles": "CS(=O)(=O)c1ccc([C@@H](O)[C@@H](CO)NC(=O)C(Cl)Cl)cc1", "note": "[Thiamphenicol]", "Euclidean distance": 1.08}
{"smiles": "CNC[C@@H](O)c1ccc(O)c(O)c1", "note": "[L-Adrenaline]", "Euclidean distance": 1.3}
{"smiles": "Cc1cc(OCCCS(C)(=O)=O)cc(C)c1-c1cccc(COc2ccc3c(c2)OC[C@H]3CC(=O)O)c1", "Euclidean distance": 2.38}
{"smiles": "Nc1nnc(-c2cccc(Cl)c2Cl)c(N)n1", "note": "[Lamotrigine]", "Euclidean distance": 1.12}
{"smiles": "O=C1Nc2ccc(CN3C(=O)CSC3=O)cc2/C1=C/c1cc(CN2CCOCC2)c[nH]1", "Euclidean distance": 1.11}
{"smiles": "CN(C/C=C/C#CC(C)(C)C)Cc1cccc2ccccc12", "note": "[Terbinafine]", "Euclidean distance": 0.587}
{"smiles": "CC(C)=CCC/C(C)=C/CC/C(C)=C/CCC(=O)OC/C=C(\\C)CCC=C(C)C", "note": "[Gefarnate]", "Euclidean distance": 1.09}
{"smiles": "CNC(=O)[C@H](Cc1c[nH]c2ccccc12)NC(=O)[C@@H](CC(=O)NO)CC(C)C", "note": "[Ilomastat (GM6001. Galardin)]", "Euclidean distance": 0.836}
{"smiles": "CCOC(=O)Nc1ccc(NCc2ccc(F)cc2)nc1N", "note": "[Flupirtine maleate]", "Euclidean distance": 1.25}
{"smiles": "C=CCNC(N)=S", "note": "[Allylthiourea]", "Euclidean distance": 0.873}
{"smiles": "OCc1cc(C(O)CNCCCCCCOCCCCc2ccccc2)ccc1O", "note": "(stereo not given) [Salmeterol]", "Euclidean distance": 1.75}
{"smiles": "CC[C@@H]1/C=C(\\C)C[C@H](C)C[C@H](OC)[C@H]2O[C@@](O)(C(=O)C(=O)N3CCCC[C@H]3C(=O)O[C@H](/C(C)=C/[C@@H]3CC[C@@H](O)[C@H](OC)C3)[C@H](C)[C@@H](O)CC1=O)[C@H](C)C[C@@H]2OC", "note": "[Ascomycin (FK520)]", "Euclidean distance": 1.43}
{"smiles": "O=C(O)c1cccnc1", "note": "[Nicotinic Acid]", "Euclidean distance": 0.953}
{"smiles": "CCc1nc2c(C)cc(N3CCN(CC(=O)N4CC(O)C4)CC3)cn2c1N(C)c1nc(-c2ccc(F)cc2)c(C#N)s1", "note": "[Ziritaxestat (GLPG1690)]", "Euclidean distance": 2.02}
{"smiles": "Cn1cnc(N)c2ncnc1-2", "note": "[3-Methyladenine]", "Euclidean distance": 1.28}
{"smiles": "CCCN(CCc1cccs1)[C@H]1CCc2c(O)cccc2C1", "note": "[Rotigotine]", "Euclidean distance": 0.9}
{"smiles": "CC(C)C[C@H](NC(=O)CNC(=O)c1cc(Cl)ccc1Cl)B1OC(=O)C(CC(=O)O)(CC(=O)O)O1", "Euclidean distance": 3.94}
{"smiles": "CCOC(=O)C1=C(COCCN)NC(C)=C(C(=O)OC)C1c1ccccc1Cl", "note": "(stereo not given) [Amlodipine Besylate]", "Euclidean distance": 1.18}
{"smiles": "CC(=O)N1C[C@H](O)C[C@H]1C(=O)O", "note": "[Oxaceprol]", "Euclidean distance": 0.895}
{"smiles": "Nc1nc(O)c2ncn(CCC(CO)CO)c2n1", "note": "[Penciclovir]", "Euclidean distance": 0.496}
{"smiles": "C[C@]12C[C@H](O)[C@H]3[C@@H](CCC4=CC(=O)CC[C@@]43C)[C@@H]1CC[C@@H]2C(=O)CO", "note": "[Corticosterone]", "Euclidean distance": 1.15}
{"smiles": "Cc1ccc(S(=O)(=O)OCC(=O)Nc2ccc(C(=O)O)c(O)c2)cc1", "Euclidean distance": 0.948}
{"smiles": "COc1ccccc1[C@H](Cn1c(=O)n(C(C)(C)C(=O)O)c(=O)c2c(C)c(-c3ncco3)sc21)OC1CCOCC1", "note": "[Firsocostat (GS-0976)]", "Euclidean distance": 1.74}
{"smiles": "CN1CCN2c3ccccc3Cc3ccccc3C2C1", "note": "(stereo not given) [Mianserin HCl]", "Euclidean distance": 2.86}
